Experimental data taken from PubChem BioAssay (NCI).
The panel holds about 83,000 compounds, 20% with a hit somewhere; the sample as a whole holds those more often.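 Single-concentration screen, 48 h exposure, 96-well plates. Endpoint: percent growth. Below 10 = active.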 Unmarked numbers belong to inactive results. The source made the active and inactive calls.

Key:
Test in all cases: NCI-60 one-dose screen, 48 h (100 = growth as untreated, 0 = no growth, -100 = all killed)
Conditions in all cases: 10 µM unless noted
BT-549 breast = system: BT-549 breast
MDA-MB-435 melanoma = system: MDA-MB-435 melanoma
SW-620 colon = system: SW-620 colon
MCF7 breast = system: MCF7 breast
HCT-116 colon = system: HCT-116 colon
HCC-2998 colon = system: HCC-2998 colon
KM12 colon = system: KM12 colon

| SMILES | growth (BT-549 breast) | growth (MDA-MB-435 melanoma) | growth (SW-620 colon) | growth (MCF7 breast) | growth (HCT-116 colon) | growth (HCC-2998 colon) | growth (KM12 colon) |
| --- | --- | --- | --- | --- | --- | --- | --- |
| CCCCCCCC/C=C/CCCCCCCC1=NC(C)(C)CN1CCO | 78.1% | -31.9% (active) | -66.3% (active) | -55.5% (active) | -68% (active) | -86.6% (active) | -68.5% (active) |
| O=c1[nH]c(Cl)nc2c1cnn2-c1ccccc1 | 52.9% | 52.4% | 50.6% | 84.3% | 31% | 91.2% | 18.6% |
| Oc1ccc(-c2nn(-c3ccccc3)cc2-c2nc3ccccc3s2)cc1 | 103% | 102% | 99.6% | 50.4% | 88.8% | 102% | 82.8% |
| Cc1nn(-c2ccccc2)c2ncc3c(c12)C(=O)N(Cc1ccccc1)C3=O | 76.4% | 90.7% | 61% | 58.8% | 10.5% | 63% | 85.8% |
| S=C1SCN(Cc2ccccc2)CN1Cc1ccco1 | 102% | 37.8% | 41.7% | 18.2% | 25.5% | 103% | 58.2% |
| CC(O)c1nc2c(c(=O)n(C)c(=O)n2C)n1C (stereo unspecified) | 109% | 111% | 110% | 102% | 90.2% | 103% | 113% |
| CCCCCCCCCCCCCCCCCC1=NC(C)(C)CN1CCO | 58.9% | -60.1% (active) | -60.4% (active) | -59.5% (active) | -67% (active) | -87.6% (active) | -76.3% (active) |
| O=C(C(=O)N1CCCCC1)c1ccc(OC2OC(CO)C(O)C(O)C2O)cc1 (stereo unspecified) | 116% | 107% | 109% | 94.3% | 109% | 108% | 115% |
| COc1ccc(Cn2c(NCCCN(C)C)nc(=O)n(Cc3ccc(F)cc3)c2=O)cc1 | 92.5% | 102% | 100% | 87.9% | 93.8% | 101% | 99.8% |
| COc1cc2cn3c4ccc(O)cc4nc(N)c3c2cc1OC | 20.6% | 12.4% | 26.1% | 6.3% (active) | -50.7% (active) | 27.2% | 37.9% |
| Nc1nonc1-c1nc2ccccc2n1CC(=O)Nc1ccc2c(c1)COC2=O | 81.3% | 5.9% (active) | 59.1% | 73.8% | 74.1% | 92.3% | 64.4% |
| CC1CC(C)/C(=N/NC(N)=O)C(C(O)CC2CCC(=O)NC2=O)C1 (stereo unspecified) | 53.1% | 34.3% | 34.3% | 36.7% | 24% | 58.8% | 32.3% |
| CC(=O)c1nc2ccccc2n1CCn1cc(CC(N)C(=O)O)c2ccccc21 (stereo unspecified) | 105% | 101% | 114% | 75.3% | 106% | 102% | 104% |
| COc1cc(/C=C/C(=O)N2CCN(C(=O)/C=C/c3ccccc3)CC2)cc(OC)c1OC | 104% | 111% | 109% | 110% | 105% | 102% | 118% |
| CCOC(=O)/C=C(/C)Sc1cc(O)c2ccccc2c1O | -37.1% (active) | -82.2% (active) | -40.2% (active) | -75.9% (active) | 122% | 17.3% | 3.07% (active) |
| COc1cccc2c1C(=O)c1c(O)c3c(c(O)c1C2=O)C[C@@](O)(/C(C)=N/NC(=O)c1cccc([N+](=O)[O-])c1)C[C@@H]3OC1CC(N)C(O)C(C)O1 (stereo partly specified) | -14.9% (active) | -34.3% (active) | -43.5% (active) | -8.97% (active) | -53.8% (active) | -58.2% (active) | -39.2% (active) |
| CC(=O)Oc1ccc(C2OC(c3ccc4ccccc4c3OC(C)=O)=NN2C(C)=O)c(OC(C)=O)c1 (stereo unspecified) | 31% | 33.6% | 32% | 15.6% | 20.6% | 29.9% | 19.7% |
| Cc1cc2cn3c4cccnc4[nH]c(=O)c3c2cc1C | 73.2% | -20.7% (active) | -29.5% (active) | -36.9% (active) | -85.3% (active) | 60% | 13.1% |
| CC1=CC(=O)C(C(C)=Nc2ccccc2Cl)C(=O)O1 (stereo unspecified) | 121% | 111% | 91.6% | 118% | 100% | 119% | 108% |
| COc1cc(NC(=O)c2cc3ccccc3cc2O)c(OC)cc1Cl | -24.3% (active) | 3.67% (active) | 17.5% | 2.91% (active) | -21.3% (active) | -40.4% (active) | 5.63% (active) |
| O=C(/C=C/c1ccc(O)c(O)c1)N1CCN(c2ccc(Cl)cc2)CC1 | 56.9% | 67.9% | 64% | 74.9% | 55.7% | 82.9% | 73.5% |
| COC(=O)C[C@@H]1CC=CC(=O)/C1=C(O)/C=C/c1ccccc1 | -36.3% (active) | -32.1% (active) | -81.7% (active) | -3.08% (active) | -92.2% (active) | -95.1% (active) | -76.3% (active) |
| CC(=O)NC1(C(=O)O)CCCC1 | 118% | 123% | 103% | 97.8% | 112% | 138% | 119% |
